From the supplement of paper PMC10338343
± gives the standard deviation.

Test system: MILI (PIWIL2) piRISC loaded with L1MC piRNA (26 nt)
Test: pre-steady-state target cleavage rate (min^-1); guide: L1MC piRNA 5'p-UAACUAAAUACUAUGCAAGCUGUAGG; MIWI and MILI are mouse PIWI proteins and EfPiwi is from a freshwater sponge; tags in brackets are library labels; higher = faster piRNA-guided slicing of the target
Settings: auxiliary factor: 500 nM mouse GTSF1
Summary of the method: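 Cleave-'n-Seq measured uncleaved targets by sequencing after a transcribed, DNA-blocked target RNA library […] was mixed with 1 nM active affinity-purified piRISC holding one synthetic guide, with or without 500 nM GTSF1 partner protein, at 33 °C in HEPES–potassium acetate buffer for 0–8 or 0–960 min. Counts were normalised to depth and to weakly complementary targets, three trials were pooled, and k3 was capped at 0.0001 min^-1. A burst-and-steady-state fit gave the pre-steady-state cleavage rate.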
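Further: 1 nM active piRISC with 0.1 nM target library at 33 °C single turnover.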

Sequence | pre-steady-state target cleavage rate
UCCUGGUACAGCUUGCAUAGUAUAAUGAAA | 0.0203 ± 0.0077
UCCUGGAUCAGCUUGCAAAGUAUUUAGAAA | 0.0827 ± 0.015
UCCUGGAUGUCGAACGAUCAGUAUUUAGUUA | < 0.0001
UCCUGGAUGUCGAACCAUUGUAUAUAGUUA | < 0.0001
UCCUGGAUGUCGUUGCAUAGUAUUUAUUUA | 0.0344 ± 0.011
UCCUGGUACAGCAAGCAUAGUAUUUAGAAA | 0.104 ± 0.031
UCCUGGAUGUCCUUGCAUAGCAUUUAGUUA | 0.0257 ± 0.0079
UCCUGGAUCACGUUGCAUAGUAUUUUCAAA | 0.0743 ± 0.025
UCCUGGUACUCGUUGCAUAGUAUUUAGUAA | 0.0635 ± 0.029
UCCUCCAUGAGCUUGCAUAGUAUUUUCAAA | 0.0168 ± 0.0069
UCCUGGAUGACGUUGCAUAGUAUUUAGAAA | 0.0501 ± 0.014
UCCUGGAUGUCGAACCAUAGUAUUUAGUUA | 0.00718 ± 0.0019
UCCUGCUACAGCUACCAUAGUAUUUAGAAA | 0.0677 ± 0.021
UCCUGGAUGAGCUUGCAUAGAAUUUUGUUA | 0.0139 ± 0.0063
UCCUGCUACAGCUUGCUAAGUAUUUAGAAA | 0.0738 ± 0.017
UCCUGGAUGUCCUUGCAUAGUAUUUACAAA | 0.0869 ± 0.025

Sequence | pre-steady-state target cleavage rate
UCCUGGAUGUCCUUGCAUAGUAUAUAGAUA | 0.0132 ± 0.0063
UCCUGGAUGUGCUUGCAUAGUCAUUUAGUUA | 0.00678 ± 0.0044
UCCUGGAUGUCGUUGCAUAGCAUUUAGUUA | 0.0206 ± 0.007
UCCUGCUACAGCUUCCAUAGUAUUUUGUUA | 0.00554 ± 0.0042
UCCUGGAUGUCGAUGCAUAGUAUUUAUGUUA | 0.106 ± 0.022
UCCUGGAACAGCUUGGUAAGUAUUUAGAAA | 0.0429 ± 0.015
UCCUGGUUGAGCUUGCAUAGUAUUUAGAAA | 0.0925 ± 0.026
UCCUGGAUCAGCUUCCAUAGUUUUUAGUUA | 0.0089 ± 0.0041
UCCUGGAUGUCCUUGCAAAGUAUUUUGUUA | 0.0119 ± 0.0056
UCCUGCUACAGCUUGCAUAGUUUUUACUUA | 0.0291 ± 0.0063
UCCUGGAUCAGCUUGCAUACUAUUUAGAAA | 0.0141 ± 0.0069
UCCUGCUACAGCUUGCAUUCUAUUUACAAA | 0.0141 ± 0.0062
UCCUCCUACAGCUACCAUAGUAUUUAGUAA | 0.141 ± 0.023
UCCUCCUUCAGCUUGCAUAGUAUUUACUUA | 0.132 ± 0.023
UCCUGGAUGUCGAAGCAUCGUAUUUAGUUA | 0.00755 ± 0.0031
UCCUGGAUGUGCUUGCAUUGUAUUUAGUAA | 0.0856 ± 0.015

Same assay, conditions: auxiliary factor: none (no GTSF1)

Sequence | pre-steady-state target cleavage rate
UCCUGGAUGUCGAACGAAAGUAUAUAGUUA | < 0.0001
UCCUGGAUGUCGAACCAUAGUUUUUAGUAA | < 0.0001
UCCUGGAUGUCGAACGAUAGUUUUAAGUUA | < 0.0001
UCCUGGAUGUCGAACGUUAGUAUUUACGUUA | < 0.0001
UCCUGGAUGUCGAACCAUUCUAUUUAGUUA | < 0.0001
UCCUGGAUGUCGAACCAUUAGUAUUUAGUUA | < 0.0001
UCCUGGAUGUCGUUCCUUAGUAUUUAGUUA | < 0.0001
UCCUGGAUGUCGAACCAAGUAUUUAGUUA | < 0.0001
